Assays:
Test in all cases: log2 ratio of Biotin-Ahx-Ub-VS probe labelling (fragment/DMSO); higher = less target engagement (more negative = stronger competition), active = hit call of the paper (q ≤ 0.05, log2 ratio ≤ -1)
Settings in all cases: compound concentration: 200 uM; treatment time: 3 h
[1] = target: USP34 (UniProt Q70CQ2)
Procedure, shortened: (§1)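 Values give the average log2 ratio of fragment to vehicle, assessed by unpaired t-test on global-median-normalised Spectronaut label-free quantities. Proteins needed ≥2 unique peptides. HEK293T lysate (495 µg per sample) was treated in triplicate with fragment at 200 µM or vehicle for 3 h and then with Biotin-Ahx-Ub-VS at 0.5 µM final for 1 h. Labelled DUBs were NeutrAvidin-enriched, digested and run by diaPASEF LC-MS/MS.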

[2] = target: T1, USP36 (UniProt Q9P275)
T1 sequence (whole entry): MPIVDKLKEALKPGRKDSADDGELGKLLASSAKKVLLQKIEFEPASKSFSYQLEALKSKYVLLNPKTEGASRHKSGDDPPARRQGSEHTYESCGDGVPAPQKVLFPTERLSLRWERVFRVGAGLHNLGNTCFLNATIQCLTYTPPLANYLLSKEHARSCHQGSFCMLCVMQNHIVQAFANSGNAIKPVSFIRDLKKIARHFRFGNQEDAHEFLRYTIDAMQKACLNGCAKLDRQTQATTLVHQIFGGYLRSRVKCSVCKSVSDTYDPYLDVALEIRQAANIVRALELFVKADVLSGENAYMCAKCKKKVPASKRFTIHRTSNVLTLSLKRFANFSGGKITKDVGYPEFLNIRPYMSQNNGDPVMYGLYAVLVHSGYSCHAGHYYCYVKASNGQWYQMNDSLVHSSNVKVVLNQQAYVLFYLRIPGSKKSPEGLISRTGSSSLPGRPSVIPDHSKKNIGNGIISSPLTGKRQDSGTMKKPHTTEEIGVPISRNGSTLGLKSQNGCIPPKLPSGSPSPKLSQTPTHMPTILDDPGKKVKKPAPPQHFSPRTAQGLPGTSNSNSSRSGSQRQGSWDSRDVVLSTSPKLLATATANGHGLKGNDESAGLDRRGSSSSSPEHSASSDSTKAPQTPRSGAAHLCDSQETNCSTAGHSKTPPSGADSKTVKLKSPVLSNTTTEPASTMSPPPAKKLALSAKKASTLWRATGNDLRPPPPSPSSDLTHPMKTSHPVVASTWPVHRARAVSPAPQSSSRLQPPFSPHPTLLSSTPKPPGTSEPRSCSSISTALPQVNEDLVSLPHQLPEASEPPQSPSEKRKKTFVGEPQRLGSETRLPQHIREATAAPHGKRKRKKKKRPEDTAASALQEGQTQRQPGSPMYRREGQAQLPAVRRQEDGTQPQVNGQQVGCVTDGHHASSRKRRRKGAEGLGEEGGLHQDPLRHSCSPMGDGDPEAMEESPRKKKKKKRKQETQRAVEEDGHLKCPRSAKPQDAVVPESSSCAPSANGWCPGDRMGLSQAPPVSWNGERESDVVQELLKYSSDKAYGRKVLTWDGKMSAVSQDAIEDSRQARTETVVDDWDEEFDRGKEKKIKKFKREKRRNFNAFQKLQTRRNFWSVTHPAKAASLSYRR
Procedure, shortened: as §1

[3] = target: T2, USP38 (UniProt Q8NB14)
T2 sequence (whole entry): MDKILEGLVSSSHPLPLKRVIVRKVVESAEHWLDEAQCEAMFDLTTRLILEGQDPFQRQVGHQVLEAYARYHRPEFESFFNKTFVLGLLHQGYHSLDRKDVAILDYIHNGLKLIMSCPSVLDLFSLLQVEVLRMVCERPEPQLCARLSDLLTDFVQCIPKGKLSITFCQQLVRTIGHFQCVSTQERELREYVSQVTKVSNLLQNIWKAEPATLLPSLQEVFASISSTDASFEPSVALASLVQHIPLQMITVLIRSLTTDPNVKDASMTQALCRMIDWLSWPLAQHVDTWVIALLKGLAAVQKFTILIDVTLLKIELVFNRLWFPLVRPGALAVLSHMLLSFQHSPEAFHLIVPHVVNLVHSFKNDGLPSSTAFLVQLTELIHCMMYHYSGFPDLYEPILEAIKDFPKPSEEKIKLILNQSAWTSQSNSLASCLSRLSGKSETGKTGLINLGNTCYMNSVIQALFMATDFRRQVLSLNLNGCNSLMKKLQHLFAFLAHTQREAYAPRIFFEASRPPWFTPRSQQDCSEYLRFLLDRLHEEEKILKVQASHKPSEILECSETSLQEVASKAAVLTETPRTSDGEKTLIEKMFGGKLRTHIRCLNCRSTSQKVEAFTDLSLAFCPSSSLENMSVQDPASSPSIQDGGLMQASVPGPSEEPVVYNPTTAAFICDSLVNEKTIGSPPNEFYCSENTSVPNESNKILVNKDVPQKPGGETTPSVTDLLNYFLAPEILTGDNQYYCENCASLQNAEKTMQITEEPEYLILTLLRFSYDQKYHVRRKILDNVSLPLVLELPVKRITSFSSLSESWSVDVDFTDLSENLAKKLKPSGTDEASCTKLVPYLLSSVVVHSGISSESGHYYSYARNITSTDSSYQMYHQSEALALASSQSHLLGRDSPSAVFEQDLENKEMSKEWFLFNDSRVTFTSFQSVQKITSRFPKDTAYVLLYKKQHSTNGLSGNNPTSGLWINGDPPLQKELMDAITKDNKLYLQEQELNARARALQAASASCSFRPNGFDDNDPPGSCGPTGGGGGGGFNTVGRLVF
Procedure, shortened: as §1

[4] = target: T3, USP39 (UniProt Q53GS9)
T3 sequence (whole entry): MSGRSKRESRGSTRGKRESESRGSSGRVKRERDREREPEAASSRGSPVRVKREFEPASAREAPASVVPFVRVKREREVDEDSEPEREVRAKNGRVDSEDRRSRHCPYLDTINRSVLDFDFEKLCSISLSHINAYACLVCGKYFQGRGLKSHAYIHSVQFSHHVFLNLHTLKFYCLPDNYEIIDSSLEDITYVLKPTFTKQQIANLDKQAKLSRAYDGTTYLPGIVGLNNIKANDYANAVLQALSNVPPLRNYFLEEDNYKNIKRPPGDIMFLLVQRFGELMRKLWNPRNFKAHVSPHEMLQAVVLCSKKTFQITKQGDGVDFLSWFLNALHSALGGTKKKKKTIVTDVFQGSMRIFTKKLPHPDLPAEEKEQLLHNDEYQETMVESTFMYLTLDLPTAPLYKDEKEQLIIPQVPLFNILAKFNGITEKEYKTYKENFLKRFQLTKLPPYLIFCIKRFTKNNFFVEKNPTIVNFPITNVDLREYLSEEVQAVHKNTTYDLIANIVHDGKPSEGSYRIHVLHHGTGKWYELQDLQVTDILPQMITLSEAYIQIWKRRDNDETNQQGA
Procedure, shortened: as §1

[5] = target: T4, USP4 (UniProt Q13107)
T4 sequence (whole entry): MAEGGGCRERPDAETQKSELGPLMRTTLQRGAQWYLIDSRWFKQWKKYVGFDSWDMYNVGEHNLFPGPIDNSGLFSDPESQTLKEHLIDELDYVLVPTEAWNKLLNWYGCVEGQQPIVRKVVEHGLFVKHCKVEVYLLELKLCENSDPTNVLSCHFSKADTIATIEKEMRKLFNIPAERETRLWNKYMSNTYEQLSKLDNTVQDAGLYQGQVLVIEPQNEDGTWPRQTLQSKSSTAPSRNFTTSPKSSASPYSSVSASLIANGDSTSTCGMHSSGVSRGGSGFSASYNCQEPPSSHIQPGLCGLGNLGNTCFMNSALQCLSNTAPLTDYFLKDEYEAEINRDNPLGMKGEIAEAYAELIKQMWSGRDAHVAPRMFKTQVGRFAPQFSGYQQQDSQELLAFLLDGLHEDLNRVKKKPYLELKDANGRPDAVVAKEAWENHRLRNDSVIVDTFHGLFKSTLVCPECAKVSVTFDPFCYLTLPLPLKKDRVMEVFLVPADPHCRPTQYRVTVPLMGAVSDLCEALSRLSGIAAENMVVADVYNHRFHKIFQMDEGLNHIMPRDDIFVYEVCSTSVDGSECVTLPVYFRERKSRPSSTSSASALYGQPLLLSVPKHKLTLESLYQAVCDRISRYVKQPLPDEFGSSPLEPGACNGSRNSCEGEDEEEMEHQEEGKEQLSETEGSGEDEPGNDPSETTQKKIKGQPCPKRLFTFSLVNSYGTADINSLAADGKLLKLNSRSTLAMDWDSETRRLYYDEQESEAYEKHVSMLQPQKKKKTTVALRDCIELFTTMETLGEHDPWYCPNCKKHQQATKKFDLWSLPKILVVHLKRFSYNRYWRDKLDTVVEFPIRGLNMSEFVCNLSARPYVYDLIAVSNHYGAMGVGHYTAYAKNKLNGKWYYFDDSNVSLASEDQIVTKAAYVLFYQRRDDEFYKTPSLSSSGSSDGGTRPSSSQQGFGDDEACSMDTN
Procedure, shortened: as §1

Measured: log2 ratio of Biotin-Ahx-Ub-VS probe labelling

USP34, sequence (Q70CQ2 whole entry, the tested form may be a part): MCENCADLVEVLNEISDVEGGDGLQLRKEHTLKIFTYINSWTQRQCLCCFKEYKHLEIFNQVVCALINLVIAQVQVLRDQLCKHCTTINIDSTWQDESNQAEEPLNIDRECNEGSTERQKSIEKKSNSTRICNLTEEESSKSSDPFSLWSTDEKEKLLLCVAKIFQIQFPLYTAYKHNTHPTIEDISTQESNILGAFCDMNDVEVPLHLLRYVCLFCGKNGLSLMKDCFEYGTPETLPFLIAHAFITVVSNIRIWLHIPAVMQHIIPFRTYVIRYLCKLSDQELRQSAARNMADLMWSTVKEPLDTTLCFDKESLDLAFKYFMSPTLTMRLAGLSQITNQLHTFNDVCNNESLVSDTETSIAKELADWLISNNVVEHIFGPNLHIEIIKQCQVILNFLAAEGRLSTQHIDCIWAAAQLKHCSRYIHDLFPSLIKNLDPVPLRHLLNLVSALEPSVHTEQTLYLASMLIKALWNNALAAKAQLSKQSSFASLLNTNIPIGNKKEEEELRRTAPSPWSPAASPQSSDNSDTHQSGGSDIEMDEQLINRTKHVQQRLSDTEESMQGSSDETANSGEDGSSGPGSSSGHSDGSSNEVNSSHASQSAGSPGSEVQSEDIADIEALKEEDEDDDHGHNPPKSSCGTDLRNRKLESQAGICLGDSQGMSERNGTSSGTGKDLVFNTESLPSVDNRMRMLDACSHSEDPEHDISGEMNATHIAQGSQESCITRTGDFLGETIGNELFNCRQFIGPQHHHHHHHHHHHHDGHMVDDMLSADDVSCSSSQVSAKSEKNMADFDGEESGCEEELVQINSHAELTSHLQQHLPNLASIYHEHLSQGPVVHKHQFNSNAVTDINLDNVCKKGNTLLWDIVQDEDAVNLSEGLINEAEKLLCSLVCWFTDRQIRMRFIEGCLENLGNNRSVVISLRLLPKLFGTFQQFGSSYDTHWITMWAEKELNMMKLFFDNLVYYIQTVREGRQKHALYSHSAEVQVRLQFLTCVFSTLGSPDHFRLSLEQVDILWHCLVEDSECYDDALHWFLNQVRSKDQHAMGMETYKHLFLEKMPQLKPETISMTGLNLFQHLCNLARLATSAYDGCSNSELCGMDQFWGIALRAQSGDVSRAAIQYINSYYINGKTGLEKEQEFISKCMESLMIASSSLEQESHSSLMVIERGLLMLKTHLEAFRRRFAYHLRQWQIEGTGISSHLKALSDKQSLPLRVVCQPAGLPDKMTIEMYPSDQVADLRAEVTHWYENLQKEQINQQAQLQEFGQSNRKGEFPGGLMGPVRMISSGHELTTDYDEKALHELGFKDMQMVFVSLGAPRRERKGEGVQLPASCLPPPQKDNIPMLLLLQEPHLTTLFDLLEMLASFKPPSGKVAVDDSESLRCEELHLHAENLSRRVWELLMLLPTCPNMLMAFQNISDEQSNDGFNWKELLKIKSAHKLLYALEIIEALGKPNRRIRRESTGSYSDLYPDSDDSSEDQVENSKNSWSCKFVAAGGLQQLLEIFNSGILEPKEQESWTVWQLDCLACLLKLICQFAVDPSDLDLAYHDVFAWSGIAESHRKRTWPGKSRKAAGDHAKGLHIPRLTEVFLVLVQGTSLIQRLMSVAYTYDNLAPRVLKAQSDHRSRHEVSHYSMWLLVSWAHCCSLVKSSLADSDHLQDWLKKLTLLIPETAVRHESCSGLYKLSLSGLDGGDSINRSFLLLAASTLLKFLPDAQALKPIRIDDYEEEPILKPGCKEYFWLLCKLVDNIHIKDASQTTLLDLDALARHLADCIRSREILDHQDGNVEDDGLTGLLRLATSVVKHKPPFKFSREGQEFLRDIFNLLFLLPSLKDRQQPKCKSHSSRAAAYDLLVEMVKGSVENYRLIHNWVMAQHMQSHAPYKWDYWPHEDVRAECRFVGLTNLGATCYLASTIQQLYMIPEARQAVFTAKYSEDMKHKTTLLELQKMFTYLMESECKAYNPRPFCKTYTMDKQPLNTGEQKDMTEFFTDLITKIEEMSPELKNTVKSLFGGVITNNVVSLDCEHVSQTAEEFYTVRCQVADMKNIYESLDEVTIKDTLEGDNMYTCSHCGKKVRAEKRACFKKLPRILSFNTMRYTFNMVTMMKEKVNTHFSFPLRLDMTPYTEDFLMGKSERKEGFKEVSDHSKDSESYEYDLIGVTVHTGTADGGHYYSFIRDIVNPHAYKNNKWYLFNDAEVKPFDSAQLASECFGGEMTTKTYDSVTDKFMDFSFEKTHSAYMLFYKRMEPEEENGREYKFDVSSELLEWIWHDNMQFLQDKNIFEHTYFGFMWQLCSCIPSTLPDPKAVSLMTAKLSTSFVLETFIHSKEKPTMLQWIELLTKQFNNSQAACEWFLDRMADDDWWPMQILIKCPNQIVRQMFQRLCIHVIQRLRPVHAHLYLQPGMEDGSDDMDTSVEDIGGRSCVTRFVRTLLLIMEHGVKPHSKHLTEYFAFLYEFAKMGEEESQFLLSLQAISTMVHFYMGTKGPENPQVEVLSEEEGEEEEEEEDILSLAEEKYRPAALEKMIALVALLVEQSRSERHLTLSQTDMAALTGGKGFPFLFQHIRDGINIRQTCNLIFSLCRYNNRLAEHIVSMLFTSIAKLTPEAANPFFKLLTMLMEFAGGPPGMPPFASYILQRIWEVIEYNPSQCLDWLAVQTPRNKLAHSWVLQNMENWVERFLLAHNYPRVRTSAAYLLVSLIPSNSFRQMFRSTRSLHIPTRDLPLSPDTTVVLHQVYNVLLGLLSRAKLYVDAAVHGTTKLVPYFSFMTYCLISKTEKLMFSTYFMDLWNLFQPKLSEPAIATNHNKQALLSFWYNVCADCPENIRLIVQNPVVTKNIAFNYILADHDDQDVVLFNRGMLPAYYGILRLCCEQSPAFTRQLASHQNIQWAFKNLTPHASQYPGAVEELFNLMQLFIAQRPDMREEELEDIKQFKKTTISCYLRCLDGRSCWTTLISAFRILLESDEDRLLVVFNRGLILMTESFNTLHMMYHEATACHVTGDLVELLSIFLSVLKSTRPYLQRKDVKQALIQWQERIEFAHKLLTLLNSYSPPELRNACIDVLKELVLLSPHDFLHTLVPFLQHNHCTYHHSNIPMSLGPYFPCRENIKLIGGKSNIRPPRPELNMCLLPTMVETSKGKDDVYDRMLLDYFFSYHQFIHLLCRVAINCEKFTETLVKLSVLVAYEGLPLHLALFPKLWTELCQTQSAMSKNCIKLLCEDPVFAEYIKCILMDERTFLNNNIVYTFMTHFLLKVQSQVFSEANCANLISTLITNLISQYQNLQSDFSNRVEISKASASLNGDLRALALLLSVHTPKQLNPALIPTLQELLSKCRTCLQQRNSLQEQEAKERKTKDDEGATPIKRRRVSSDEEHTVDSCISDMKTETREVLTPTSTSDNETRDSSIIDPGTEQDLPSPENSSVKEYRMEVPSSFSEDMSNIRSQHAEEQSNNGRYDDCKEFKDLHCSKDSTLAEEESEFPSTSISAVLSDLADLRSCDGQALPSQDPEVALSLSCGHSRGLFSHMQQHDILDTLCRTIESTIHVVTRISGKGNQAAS

CN(CCC(O)c1ccc(Br)cc1)C(=O)CCl (stereo not given)
inactive: [1] -0.261 | [2] -0.0809 | [3] -0.17 | [4] -0.00535 | [5] -0.206
